{"source": "paper PMC8384837", "about": "“Expanding the binding specificity for RNA recognition by a PUF domain”", "assay_in_all_cases": "yeast three-hybrid, YBZ-1, SC-Leu-His + 0.5 mM 3-AT, 4 days", "settings_in_all_cases": "tags: N-Gal4 AD-HA kept; label: inside an RPR1-promoter hybrid RNA with tandem MS2 sites; ssRNA", "key": {"[1]": {"target": "PUM1 PUF domain R5-MSR (Homo sapiens, UniProt Q14671 828-1176, C1007M;R1008S;Q1011R)", "method_in_brief": "(§1)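 Pumilio-1 PUF domain libraries, randomized (NNK) at the three base-contacting residues of each repeat, were co-expressed with matching RNA elements from a centromeric plasmid in strain YBZ-1 (LexA–MS2 coat fusion, HIS3 reporter). Transformants were plated on SC-Leu (input) and SC-Leu-His + 0.5 mM 3-AT (selection) for four days, and repeat regions were PCR-amplified and Illumina-sequenced. The interaction score is the log2 change in variant frequency from input to selection, with pseudocount 1 where absent.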"}, "[2]": {"target": "PUM1 PUF domain R5-RMK (Homo sapiens, UniProt Q14671 828-1176, C1007R;R1008M;Q1011K)", "method_in_brief": "as §1"}, "[3]": {"target": "PUM1 PUF domain R3-VNE (Homo sapiens, UniProt Q14671 828-1176, C935V;R936N;Q939E)", "method_in_brief": "as §1"}, "[4]": {"target": "PUM1 PUF domain R8-RKR (Homo sapiens, UniProt Q14671 828-1176, N1122R;Y1123K;Q1126R)", "method_in_brief": "as §1"}, "[5]": {"target": "PUM1 PUF domain R3-LYS (Homo sapiens, UniProt Q14671 828-1176, C935L;R936Y;Q939S)", "method_in_brief": "as §1"}, "[6]": {"target": "PUM1 PUF domain R3-QPE (Homo sapiens, UniProt Q14671 828-1176, C935Q;R936P;Q939E)", "method_in_brief": "as §1"}, "[7]": {"target": "T1, PUM1 PUF domain R6-SHE (Homo sapiens, UniProt Q14671 828-1176, N1043S;Y1044H;Q1047E)", "T1 sequence": "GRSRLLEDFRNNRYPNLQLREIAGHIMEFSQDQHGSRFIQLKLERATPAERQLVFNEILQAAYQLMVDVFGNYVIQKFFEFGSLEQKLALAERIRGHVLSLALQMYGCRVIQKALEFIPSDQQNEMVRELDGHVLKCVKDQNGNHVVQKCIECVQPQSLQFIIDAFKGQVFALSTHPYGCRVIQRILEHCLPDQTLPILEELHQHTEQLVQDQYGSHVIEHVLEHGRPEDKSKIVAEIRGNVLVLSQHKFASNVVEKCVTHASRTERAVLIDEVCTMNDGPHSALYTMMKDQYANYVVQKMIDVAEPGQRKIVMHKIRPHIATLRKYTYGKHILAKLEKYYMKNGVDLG", "method_in_brief": "as §1"}, "[8]": {"target": "PUM1 PUF domain R1-RMT (Homo sapiens, UniProt Q14671 828-1176, S863R;R864M;Q867T)", "method_in_brief": "as §1"}, "[9]": {"target": "T2, PUM1 PUF domain R6-QWM (Homo sapiens, UniProt Q14671 828-1176, N1043Q;Y1044W;Q1047M)", "T2 sequence": "T1 sequence with S216Q, H217W, E220M", "method_in_brief": "as §1"}}, "note": "Where a chain is given by its changes, count along the chain named.", "data": [{"sequence": "GGCUAGAACUAGUGGAUCCCCCGGCGCCCGGCGGCUCGAGCCCGGGUAAGUGUCAAUAGUCUGCAUGCCGCCGGGCGCCAUGCCUGCAGGUCGACUCUAGAAAACAUG", "values": [{"measurement": "binding signal", "setting": "[1]", "value": "3.83 log2 enrichment (interaction score)"}, {"measurement": "binding signal", "setting": "[2]", "value": "2.87 log2 enrichment (interaction score)"}]}, {"sequence": "GGCUAGAACUAGUGGAUCCCCCGGCGCCCGGCGGCUCGAGCCCGGGUAAGUGUAAAUAGUCUGCAUGCCGCCGGGCGCCAUGCCUGCAGGUCGACUCUAGAAAACAUG", "values": [{"measurement": "binding signal", "setting": "[1]", "value": "1 log2 enrichment (interaction score)"}, {"measurement": "binding signal", "setting": "[3]", "value": "3.16 log2 enrichment (interaction score)"}, {"measurement": "binding signal", "setting": "[4]", "value": "3.9 log2 enrichment (interaction score)"}, {"measurement": "binding signal", "setting": "[5]", "value": "4.77 log2 enrichment (interaction score)"}]}, {"sequence": "GGCUAGAACUAGUGGAUCCCCCGGCGCCCGGCGGCUCGAGCCCGGGUAAGUGUAAUUAGUCUGCAUGCCGCCGGGCGCCAUGCCUGCAGGUCGACUCUAGAAAACAUG", "values": [{"measurement": "binding signal", "setting": "[6]", "value": "2.87 log2 enrichment (interaction score)"}, {"measurement": "binding signal", "setting": "[5]", "value": "5.78 log2 enrichment (interaction score)"}]}, {"sequence": "GGCUAGAACUAGUGGAUCCCCCGGCGCCCGGCGGCUCGAGCCCGGGUAAGUGGAAAUAGUCUGCAUGCCGCCGGGCGCCAUGCCUGCAGGUCGACUCUAGAAAACAUG", "values": [{"measurement": "binding signal", "setting": "[7]", "value": "4.66 log2 enrichment (interaction score)"}]}, {"sequence": "GGCUAGAACUAGUGGAUCCCCCGGCGCCCGGCGGCUCGAGCCCGGGUAAGUGUAAGUAGUCUGCAUGCCGCCGGGCGCCAUGCCUGCAGGUCGACUCUAGAAAACAUG", "values": [{"measurement": "binding signal", "setting": "[3]", "value": "0.75 log2 enrichment (interaction score)"}]}, {"sequence": "GGCUAGAACUAGUGGAUCCCCCGGCGCCCGGCGGCUCGAGCCCGGGUAAGUGUAAAUGGUCUGCAUGCCGCCGGGCGCCAUGCCUGCAGGUCGACUCUAGAAAACAUG", "values": [{"measurement": "binding signal", "setting": "[8]", "value": "1.2 log2 enrichment (interaction score)"}]}, {"sequence": "GGCUAGAACUAGUGGAUCCCCCGGCGCCCGGCGGCUCGAGCCCGGGUAAGUGUAAAUUGUCUGCAUGCCGCCGGGCGCCAUGCCUGCAGGUCGACUCUAGAAAACAUG", "values": [{"measurement": "binding signal", "setting": "[8]", "value": "3.66 log2 enrichment (interaction score)"}]}, {"sequence": "GGCUAGAACUAGUGGAUCCCCCGGCGCCCGGCGGCUCGAGCCCGGGUAAGCGUAAAUAGUCUGCAUGCCGCCGGGCGCCAUGCCUGCAGGUCGACUCUAGAAAACAUG", "values": [{"measurement": "binding signal", "setting": "[4]", "value": "5.43 log2 enrichment (interaction score)"}]}, {"sequence": "GGCUAGAACUAGUGGAUCCCCCGGCGCCCGGCGGCUCGAGCCCGGGUAAGUGAAAAUAGUCUGCAUGCCGCCGGGCGCCAUGCCUGCAGGUCGACUCUAGAAAACAUG", "values": [{"measurement": "binding signal", "setting": "[9]", "value": "4.68 log2 enrichment (interaction score)"}]}]}
